Source: PubChem BioAssay
Compounds with a hit are over-represented: about 10% of the library has one in this group of screens.
FLuc inh = Photinus pyralis luciferase inhibition | 76,000 compounds, 2.5% hits | Potency, µM (titrated, usually from 115 µM), hits mostly inhibitors | purified P. pyralis luciferase, luminescence, biochemical; note: nearly all actives have a fitted effect of over 65% in size
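FLuc 10nM, D-luciferin 10uM, ATP 10uM, Mg acetate 10mM, Tris acetate pH 7.5, Tween/BSA; cpd qHTS; enzyme added last; CCD luminescence.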
GPT2 inhibitor = blocks human glutamate pyruvate transaminase 2; Q8TD30; Recombinant GPT2, coupled pyruvate oxidase/HRP Amplex Red fluorescence; Potency, µM (series often up to 57.7 µM), without a hit: at the top dose activity change, negative = inhibition, usual class: inhibitors; 100,000 compounds, 0.25% hits; AID 1671188; note: nearly all actives have a fitted effect of over 60% in size
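Recombinant GPT2 (10ng/uL) with 250uM a-KG and 2mM L-alanine, 30 min at room temperature, in HEPES pH 7.5 buffer. Pyruvate detected by pyruvate oxidase/HRP/Amplex Red fluorescence after 30 min in the dark; AOA (50uM) as positive control.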
NPR1 antag = blocks ANP-stimulated signaling of human Npr1 receptor; P16066; HEK293 hNpr1 GloSensor cGMP, ANP-stimulated luminescence; Potency, µM (series often up to 46.3 µM), without a hit: at the highest dose activity change, negative = inhibition, most hits filed as inhibitors; 76,000 compounds, 1.6% hits; calls by dose curve; note: nearly all actives have a fitted effect of over 60% in size
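Compound pre-incubated 30 min at room temperature on GloSensor-loaded HEK293 cells stably carrying hNpr1 and the pGS-40F cGMP biosensor. Stimulation uses hNppA at 0.1 nM final; luminescence is taken at baseline and 20 min post-agonist.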
HEK293 tox = cytotoxic compounds in HEK 293 cells | HEK 293 viability, ATP luminescence (CellTiter-Glo), 48-72 h | Potency, µM (doses to about 115 µM), for inactives: top-dose activity change, negative = cytotoxicity, usual class: inhibitors | 94,000 compounds, 6.6% hits | AID 1345083; note: nearly all actives have a fitted effect of over 60% in size
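HEK 293 cells seeded at 250 cells/well were exposed to compound for 48 or 72 hr at 37 degree Celsius. Viability taken as ATP content by CellTiter-Glo luminescence.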
NIH3T3 tox = cytotoxic compounds in NIH 3T3 cells | NIH 3T3 viability, CellTiter-Glo ATP luminescence, 48-72 h | Potency, µM (series often up to 96.7 µM), for the others: top-dose activity change, negative = cytotoxicity, usual class: inhibitors | 94,000 compounds, 4.3% hits | AID 1345082; note: nearly all actives have a fitted effect of over 55% in size
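First NIH 3T3 cells are plated at 400 cells/well; next compound is pinned in; then plates incubate 48 or 72 hr at 37 °C; finally CellTiter-Glo is added and luminescence read after 10 min.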
The depositor's hits bear a star; i = inactive; ? = inconclusive; · = no result shown; [ ] = remark or other dose. Unless noted, calls come from the whole dose curve; as a rule, active = well fitted curve in the direction sought with a large enough effect; inconclusive = small, poorly fitted or top-dose-only effect, or another doubt; inactive = no such curve, though single readings can be large; an effect the other way counts as inactive or inconclusive. % is set by controls: 0 for no effect and ±100 for the full control effect; potency is the fitted concentration of half-maximal effect.

SMILES	FLuc inh	GPT2 inhibitor	NPR1 antag	HEK293 tox	NIH3T3 tox
Cc1nn(-c2ccccc2)c2c1C(C(C)C)N(C1CN(C(=O)N(C)C)C1)C2=O (centres undefined)	·	·	·	?	-26%
CN1CCCN(S(=O)(=O)c2cccc(Cl)c2)c2ccccc21	i	-28%	-20%	40µM*	?
CC(=O)Nc1ccc(CN(C)Cc2ccc(-c3ccccc3)cc2)cc1	i	i	-10%[70.6 µM]	79µM*	?
CN(C)c1ccc(-c2ccnc(N[C@H]3CO[C@H]4[C@@H]3OC[C@@H]4NC(=O)NCc3ccccc3)n2)cc1	?	2%	-12%	32µM*	22µM*
CC(=O)NCc1nnc2n1C(C(=O)NCc1ccc(F)cc1)CC2 (centres undefined)	·	-1%[88.5 µM]	·	-24%[172 µM]	-12%[138 µM]
O=S(=O)(c1ccc(F)cc1)N1CCC2(CC1)CC(OCC1CC1)CCO2 (centres undefined)	i	-2%	17%	?	?
O=C(Nc1ccc(F)cc1F)c1cc(-c2ccc[nH]2)n[nH]1	14µM*	i	2%	?	-24%
C=CCO[C@@H]1CCN2C(=O)c3cc(-c4cc(Cl)ccc4OC)ccc3NC(=O)[C@H]12	i	-3%[88.5 µM]	-16%[70.6 µM]	63µM*	100µM*
O=C(NCc1cccs1)c1cc(-c2cccc(C(F)(F)F)c2)c2nncn2n1	·	i	·	?	?
CN1C[C@@H](NC(=O)c2cccs2)C[C@H]1c1nc(-c2ccc(F)cc2)no1	i	-6%[88.5 µM]	-30%[70.6 µM]	89µM*	?
COCCN1CCNc2cc(-c3cc(Cl)ccc3OC)ncc2C1	?	i	-2%[70.6 µM]	?	?
Cc1cccc(C)c1-c1nc(C(=O)NCCc2ccc(Cl)cc2)n2ccccc12	i	i	-5%	50µM*	-27%
CC(C)NC(=O)c1cnc2c(c1)N(C(=O)Cc1cccc(C(F)(F)F)c1)CCC2	i	-28%[88.5 µM]	2%[70.6 µM]	-16%[172 µM]	?
Cc1nc(-c2ccccc2)n(Cc2ccc(F)cc2Cl)c(=O)c1CCO	i	0%	-21%	28µM*	45µM*
COc1ccc(C(=O)N2CCc3nc(C(C)C)nc(-c4ccc(O)cc4)c3C2)cc1	i	-11%	-1%	-11%	-16%
CC1CCC2(CC1)OCC(C(=O)NCc1ccccc1)N2C(=O)c1cccc(Cl)c1 (centres undefined)	i	i	-9%	?	?
COc1ccc(Nc2ccnc(N3CCC(NC(=O)c4ccccn4)CC3)n2)cc1	·	-14%	·	?	40µM*
COC[C@@H]1CCCN1Cc1cn(Cc2ccccc2)nc1-c1cc2ccccc2o1	28µM*	0%	-10%	?	?
Cc1ccc(-c2cc(N3CCCN(C(=O)c4cccnc4)CC3)n[nH]2)cc1C	i	-4%	-2%	-18%	0%
CCc1ccc(NC(=O)Cn2c(N3CCc4ccccc4C3)nc(C)cc2=O)cc1	i	i	-17%	?	?
OCCC1CCN(c2ccc(-c3nc(CCCc4ccccc4)no3)cn2)CC1	i	0%[11.5 µM]	-17%	-19%	1%
Cc1nc(C(=O)N2CCOc3c(O)cc(-c4cccc(Cl)c4)cc3C2)c(C)o1	i	-18%	?	40µM*	?
COc1cccc(CCC(=O)N2CCC(c3nc(C4CCOCC4)no3)C2)c1 (centres undefined)	i	i	-1%	?	-26%
O=C(Cc1cccc(F)c1)NC1CCN(c2ccc(F)cc2)C1=O (centres undefined)	i	4%	-1%	-25%	-13%
O=C1CO[C@H]2CN(c3nccc(C(F)(F)F)n3)C[C@H]2N1Cc1ccc(F)cc1	i	-10%[88.5 µM]	-1%[70.6 µM]	100µM*	?
SMILES	FLuc inh	GPT2 inhibitor	NPR1 antag	HEK293 tox	NIH3T3 tox
COCCNC[C@@H]1C=C(C)[C@H](Cc2nnc(-c3ccc(OC)cc3)o2)C[C@H]1C(C)C	i	?	1%[70.6 µM]	28µM*	28µM*
Fc1ccccc1CN1CCOC[C@H]1c1ncc(-c2ccc(Cl)s2)[nH]1	i	i	?	?	89µM*
COc1ccc(C(CC(=O)NCCc2ccccc2)c2c[nH]c3ccccc23)cc1OC (centres undefined)	i	-12%	0%	?	?
O[C@@H]1C[C@@H](c2nc(Cc3ccc(F)cc3Cl)no2)N(Cc2ccc(OC(F)(F)F)cc2)C1	i	1%	-12%	40µM*	?
COc1cc(Cl)c(C)cc1NC(=O)c1cc2n(n1)CC(c1ccc(Cl)cc1)OC2 (centres undefined)	i	i	-2%	?	?
Cc1noc2c(N3CCOCC3)cc(-c3ccsc3)nc12	i	-14%[88.5 µM]	4%[70.6 µM]	?	28µM*
CNC(=O)CCn1ncc2cc(OCc3ccccc3-c3cncc(OC)c3)ccc21	22µM*	4%[88.5 µM]	-11%[70.6 µM]	79µM*	?
OC(CCc1ccccc1)C1CCN(Cc2nc(-c3ccccn3)no2)CC1 (centres undefined)	i	i	-5%	-14%	-29%
O=C(c1ccc(Cl)cc1)N1CCCC(C(=O)N2CCC(c3nc4ncccc4[nH]3)CC2)C1 (centres undefined)	·	i	·	-4%	-20%
CCc1nc2c(c(-c3ccc(Cl)cc3)n1)CN(Cc1ccc(C(F)(F)F)cc1)CC2	i	i	3%	89µM*	?
CCOC(=O)C1CCCN(C(=O)C2CC(c3ccc(CC)cc3)CN(C(=O)c3ccoc3)C2)C1 (centres undefined)	i	2%	0%	45µM*	?
COc1ccc(-c2cnc3n[nH]c(-c4ccc(F)cc4C)c3n2)cc1OC	i	2%[88.5 µM]	-11%[70.6 µM]	28µM*	28µM*
COc1ccc(-c2noc([C@@H]3CCCN3C(=O)c3ccc(C)cc3)n2)cc1OC	i	i	4%	?	-29%
O=C(Nc1cccc(F)c1)[C@@H]1C[C@@H](c2cccc(C(F)(F)F)c2)N(CC2CCOCC2)C1	i	-4%	-15%	22µM*	20µM*
COc1ccc(NC(=O)c2ccc3c(c2)N(C)C2CCCCCN2C3=O)c(OC)c1 (centres undefined)	?	i	3%	?	-29%
Cn1ncc2c(C(=O)NC3CCOCC3)cc(-c3ccccc3C(F)(F)F)nc21	·	·	·	-24%	-26%
COc1ccc(CC(=O)NC2CCCc3c2[nH]c2c(Cl)cccc32)cc1 (centres undefined)	i	-22%	-20%	?	25µM*
CC1=C[C@@H](CN2C(=O)C(C)=C(C)C2=O)[C@H](C(C)C)C[C@H]1Cc1nc2c(C)cccc2[nH]1	i	-15%[88.5 µM]	?	35µM*	22µM*
O=C(COc1ccccc1)NC[C@H]1Cn2c(-c3ccc(Cl)cc3)cnc2CO1	i	5%[88.5 µM]	-13%[70.6 µM]	100µM*	?
CC(C)NC(=O)c1cc(-c2ccc([S+](C)(=O)[O-])cc2)c2cccn2n1	·	5%	·	?	?
